Measured values published in PubChem BioAssay (NCI).
This is part of a sample that, as a whole, favours compounds with a hit. Of some 83,000 tested, about 20% had one in any assay.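 Interpretation: 100, growth as untreated; towards 0, rising growth inhibition; 0, no net growth; 0 to -100, cell death. Compounds scoring below 10 were considered active.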 Values without a mark were called inactive. Activity calls are given as the source filed them.

Assays:
Experiment in all cases: NCI-60 one-dose screen, 48 h (100 = growth as untreated, 0 = no growth, -100 = all killed)
Conditions in all cases: 10 µM
EKVX NSCLC = tested on: EKVX NSCLC
SN12C renal = tested on: SN12C renal
UO-31 renal = tested on: UO-31 renal
TK-10 renal = tested on: TK-10 renal
ACHN renal = tested on: ACHN renal
CAKI-1 renal = tested on: CAKI-1 renal
A498 renal = tested on: A498 renal
MOLT-4 leukemia = tested on: MOLT-4 leukemia
SR leukemia = tested on: SR leukemia
RPMI-8226 leukemia = tested on: RPMI-8226 leukemia
OVCAR-8 ovarian = tested on: OVCAR-8 ovarian
OVCAR-5 ovarian = tested on: OVCAR-5 ovarian
OVCAR-4 ovarian = tested on: OVCAR-4 ovarian
SK-OV-3 ovarian = tested on: SK-OV-3 ovarian
IGROV1 ovarian = tested on: IGROV1 ovarian
OVCAR-3 ovarian = tested on: OVCAR-3 ovarian
HS 578T breast = tested on: HS 578T breast
NCI/ADR-RES ovarian = tested on: NCI/ADR-RES ovarian
CCRF-CEM leukemia = tested on: CCRF-CEM leukemia

Row | SMILES | growth (EKVX NSCLC) | growth (SN12C renal) | growth (UO-31 renal) | growth (TK-10 renal) | growth (ACHN renal) | growth (CAKI-1 renal) | growth (A498 renal) | growth (MOLT-4 leukemia) | growth (SR leukemia) | growth (RPMI-8226 leukemia) | growth (OVCAR-8 ovarian) | growth (OVCAR-5 ovarian) | growth (OVCAR-4 ovarian) | growth (SK-OV-3 ovarian) | growth (IGROV1 ovarian) | growth (OVCAR-3 ovarian) | growth (HS 578T breast) | growth (NCI/ADR-RES ovarian) | growth (CCRF-CEM leukemia)
1 | COc1cc(-c2csc(NC(=O)Nc3ccc(Cl)c(C(F)(F)F)c3)n2)cc(OC)c1OC | 2.12% (active) | -11.3% (active) | -1.04% (active) | -4.34% (active) | -8.21% (active) | 6.78% (active) | -15.7% (active) | 2.65% (active) | 0.909% (active) | -7.41% (active) | 4.2% (active) | 18.4% | -1.69% (active) | 2.04% (active) | 25.2% | -19% (active) | 16.8% | -8.03% (active) | –
2 | COc1ccc2nc3cc(Cl)ccc3c(Nc3cc(CN4CCCC4)c(O)c(CN4CCCC4)c3)c2n1 | 8.66% (active) | 10.7% | 18.9% | 21.4% | 22.9% | -4.38% (active) | -17.4% (active) | -25.2% (active) | – | -3.6% (active) | 10.5% | 6.64% (active) | -16.3% (active) | 29.8% | 27.6% | 23.9% | 15.5% | 10.1% | 2.85% (active)
3 | CO[C@H]1CC(O[C@@H]2/C(C)=C/C[C@@H]3C[C@@H](C[C@]4(C=C[C@H](C)[C@@H](C5CCCCC5)O4)O3)OC(=O)[C@@H]3C=C(C)[C@@H](O)[C@H]4OC/C(=C\C=C\[C@@H]2C)[C@]43O)O[C@@H](C)C1O[C@H]1C[C@H](OC)[C@@H](O)[C@H](C)O1 (stereo not given in full) | -94.3% (active) | -79.1% (active) | -98.4% (active) | -85.5% (active) | -100% (active) | -94.6% (active) | -80.3% (active) | -58.2% (active) | -52.8% (active) | -25.1% (active) | -25.9% (active) | -65.3% (active) | -46.8% (active) | -84.1% (active) | -54.7% (active) | -96.9% (active) | -40.4% (active) | -65.1% (active) | -44.1% (active)
4 | COc1ccc(Cl)cc1Nc1nc(C(F)(F)F)ccc1C(=O)N/N=C/c1cc(OC)c(OC)c(OC)c1 | 32.6% | 25.1% | 15.4% | 20.2% | 16% | 27.6% | 26.8% | 9.62% (active) | 14.1% | 23% | 53.2% | 62.4% | 23.7% | 34.9% | – | 10.2% | -11.3% (active) | 0.977% (active) | 9.22% (active)
5 | CC1/C=C/C=C/C=C/C=C/C=C/C=C/C=C/C(O[C@@H]2O[C@H](C)[C@H](O)[C@@H](O)[C@@H]2N)CC(O)C(C(=O)O)C(O)CC(=O)CC(O)CC(O)CC(O)CC(=O)CCCC(=O)CC(=O)OC1C(C)CC(C)C(O)CC(=O)c1ccc(N)cc1 (stereo not given in full) | -98.6% (active) | -93.4% (active) | -96.4% (active) | -96.8% (active) | -99.7% (active) | -98.2% (active) | -98.4% (active) | -72.2% (active) | -63.1% (active) | -43.7% (active) | -97.5% (active) | – | -96.1% (active) | -100% (active) | -83.7% (active) | -99.7% (active) | -52.8% (active) | -99.6% (active) | -59.2% (active)
6 | COc1ccc(-c2cc(-c3ccc(Cl)cc3)nc(SCCCCCCC(=O)NO)n2)cc1OC | 51.6% | 70.6% | 20.1% | 61.1% | 38.1% | 30.3% | 67.9% | 16.2% | 21.3% | -9.15% (active) | 51.5% | 56.2% | 70.5% | 58.2% | 35.9% | 75.5% | 63.7% | 20% | –
7 | Nc1cc(-c2ccncc2)c[nH]c1=O | 84.1% | 104% | 82.5% | 99.9% | 102% | 99.5% | 73.3% | 77.4% | 74.3% | 109% | 100% | – | 106% | 120% | 108% | 107% | 110% | 104% | 113%
8 | O=c1[nH]c(=O)n(C2C[C@H](O)[C@@H](CO)O2)cc1C(F)(F)F (stereo not given in full) | 109% | 110% | 89.7% | 104% | 106% | 96.3% | 118% | 70.2% | – | 97.5% | 103% | 103% | 114% | 109% | 120% | 117% | 124% | 102% | 95%
